Bioassay records as filed in PubChem.
The list is not random: actives were taken first. Their share in the collection is about 4.7%.
tim23-1 inh – growth inhibitors of tim23-1 mutant yeast; S. cerevisiae tim23-1 growth, BacTiter-Glo luminescence, 24 h; inhibition, % at 20 µM; 1.3% of 330,000 active;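 active means growth inhibition of the mutant yeast at or above 50%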;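 further: temperature-sensitive mutant grown at 25 °C; plate controls were DMSO-treated mutant yeast for no effect and medium wells lacking yeast for full effect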
PfHsp90 set2 – inhibits growth of yeast expressing Plasmodium falciparum Hsp90. S. cerevisiae expressing PfHsp90, BacTiter-Glo ATP, 48 h; yeast lacking PDR1 and PDR3 efflux regulators. inhibition, % at 9.4 µM. 0.32% of 310,000 active. AID 504621;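 active means every replicate shows inhibition above about 80%, whatever the replicate mean, limit read from the data; inconclusive means mean inhibition reaches the set limit but some replicate falls short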;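 further: 0% = DMSO neutral controls and 100% = 20 µM radicicol positive controls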
Calb FLC – C. albicans growth modulation with fluconazole | C. albicans CaCi-2 (fluconazole-resistant clinical isolate) + fluconazole, Alamar Blue growth, 48 h | 0.57% of 300,000 active | growth inhibition, % (test concentration not listed);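 active means growth inhibition above about 58% in most replicates, limit read from the data, passing the limit was not always enough; inconclusive means exactly half the replicates above a set limit; inactive means most replicates below a set limit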;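 further: all wells also contain fluconazole at 8 µg/ml as a sub-toxic cotreatment; 0% = median of DMSO wells and 100% = median of geldanamycin control wells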
SKKanGAS inh – blocks kanamycin growth of S. pyogenes SKKanGAS strain | BacTiter-Glo, 6 h | inhibition, % at 7.5 µM | AID 1662 | 1.3% of 300,000 active;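 active means mean replicate score, as percent of positive control median, at least 50; inconclusive means mean below 50 but one replicate at or above 50; inactive means mean and every replicate below 50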;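 further: strain carries kanamycin resistance gene driven by streptokinase promoter and grows in 40 µg/ml kanamycin; loss of luminescence reflects streptokinase promoter inhibition or plain growth inhibition; 0% = median of DMSO wells and 100% = positive control at its reference dose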
TIM10 inh – inhibits growth of TIM10 yeast strain. S. cerevisiae TIM10 strain growth, BacTiter-Glo luminescence, 24 h. inhibition, % at 10 µM. 1.4% of 330,000 active;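 active means inhibition of 40% or more at the single tested concentration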;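 further: wild-type TIM10 isogenic control strain grown at permissive 25 °C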
tim10-1 inh – growth inhibitors of tim10-1 mutant yeast; S. cerevisiae tim10-1 ts strain growth, BacTiter-Glo, 24 h; inhibition, % at 20 µM; 2.2% of 330,000 active;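 active means inhibition of at least 40%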;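 further: mutant grown at 25 °C; 0% = DMSO wells with yeast and 100% = wells holding no yeast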
tim10 confirm – confirmation of TIM10 yeast growth inhibitors | AID 463215 | S. cerevisiae tim10 strain growth, BacTiter-Glo luminescence, 24 h | shares compounds with TIM10 inh | inhibition, % at 10 µM | 63% of 4,600 active;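 active means inhibition of yeast growth at or above a set limit in either of two replicates at 10 µM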;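 further: this counterscreen used the strain with wild-type TIM10; 0% = yeast with DMSO and 100% = medium wells lacking yeast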
* hit, by the source's call; ? = inconclusive; . = not tested or not shown.

SMILES	tim23-1 inh	PfHsp90 set2	Calb FLC	SKKanGAS inh	TIM10 inh	tim10-1 inh	tim10 confirm
O=C(CCC1CCCCC1)Nc1ccc(C(=O)c2ccncc2)cc1	43.0	-6.5	-11.4	-2.7	43.0*	34.5	39.2*
COC(=O)C1=C(C)N(c2ccc(C)cc2)/C(=C/c2cccs2)C1=O	33.8	.	30.9	0.5	42.6*	38.4	31.7*
CC(C)OCCCNC(=O)CN1C(=O)CSc2ccc(S(=O)(=O)N3CCCCC3)cc21	-9.9	-8.3	23.8	-4.7	6.8	-6.0	.
C=C1[C@H]2O[C@H]2[C@@H](OC(C)=O)[C@@]2(C)[C@@H](OC(C)=O)C[C@@H](OC(C)=O)[C@@](C)(O)[C@@H]2[C@@H](OC(C)=O)[C@@]2(O)[C@@H](C)C(=O)O[C@H]2[C@H]1Cl	.	-1.8	.	.	.	.	.
CC/C=C(\NC(C)=O)c1ccccc1	7.9	-22.3	.	.	-0.7	8.1	.
Cc1c(Cl)cccc1NC(=S)NCCC(c1ccccc1)c1ccccc1	3.9	-5.5	-34.2	79.2*	49.7*	36.8	20.4
COc1ccc(Cc2nc(C(=O)Nc3ccc(Cl)cc3)cs2)cc1	24.3	16.7	-0.5	8.6	46.7*	26.9	36.8*
CC(C)(C)c1cc(NC(=O)Nc2ccc(Br)cc2Cl)no1	30.4	15.8	-14.9	-2.1	42.2*	29.2	41.1*
O=C(N/N=C/c1ccccn1)c1ccc(N/N=C/c2ccccn2)cc1	18.4	2.4	-5.5	1.0	62.0*	28.4	33.9*
COC(=O)C1C=CC(OC2OC(COC(C)=O)C(OC(C)=O)C(OC(C)=O)C2OC(C)=O)n2c(=O)n(-c3ccccc3)c(=O)n21 (stereo not drawn)	.	11.3	.	.	.	.	.
COc1ccc(S(=O)(=O)n2nc(OC(=O)c3ccc(C)cc3)cc2N)cc1	38.8	-0.4	5.9	-9.5	52.9*	34.0	34.6*
Cn1c(Cl)c(C(=O)Nc2ccccc2)c2ccccc21	46.2	-4.6	.	.	51.1*	-7.1	56.9*
Cc1occc(=O)c1OCc1ccccc1	-5.8	4.3	4.6	-15.6	93.9*	-10.8	0.2
COc1cc(C(=O)NCCC2=CCCCC2)cc(OC)c1OC	17.8	-24.5	-2.6	3.3	-8.1	12.2	.
Cn1c(N)c(C(=O)COC(=O)c2cc(S(=O)(=O)N3CCOCC3)ccc2F)c(=O)n(C)c1=O	-3.9	-2.1	.	.	7.1	-6.1	.
c1ccc(Cc2nc3ccccc3n2Cc2ccccc2)cc1	14.4	-9.9	?	10.5	44.3*	28.8	32.5*
COc1cc(/C=C/C(=O)c2ccc(O)cc2)ccc1OCC#N	20.7	3.3	2.2	2.9	12.2	17.4	.
CC(=O)Nc1cc(=O)c2cccnc2[nH]1	.	-10.1	.	.	.	.	.
CC(C)C(NC(=O)c1c(F)cccc1F)C(=O)N1CCN(c2ncccn2)CC1 (stereo not drawn)	11.9	5.0	.	.	-1.1	9.8	.
Cc1ccc2nc(N(CCCN(C)C)C(=O)c3ccc(S(=O)(=O)N4CCc5ccccc5C4)cc3)sc2c1	36.3	5.4	-1.4	14.0	44.9*	38.0	28.9
Cc1cc2n(n1)SC(Nc1cccc3ccccc13)N2 (stereo not drawn)	22.8	3.5	-13.3	-25.8	41.8*	38.2	23.4
Clc1ccc(OCc2cn3cccnc3n2)c2ncccc12	.	19.3	7.5	-6.6	.	.	.
CSc1ccccc1NC(=O)C1=CC(c2cccs2)=NS(=O)(=O)N1C	21.0	8.5	-8.3	-1.3	9.9	20.4	.
CC1CCC2(CC1)NC(=O)N(CC(=O)NC1CCCCC1C)C2=O (stereo not drawn)	1.2	.	.	.	-6.2	2.2	.
O=C1CC(N2CCC(c3nc4ccccc4o3)CC2)C(=O)N1c1ccc(Cl)c(C(F)(F)F)c1 (stereo not drawn)	37.4	104.1*	33.8	10.2	43.4*	6.4	26.8
SMILES	tim23-1 inh	PfHsp90 set2	Calb FLC	SKKanGAS inh	TIM10 inh	tim10-1 inh	tim10 confirm
CCc1ccc2[nH]c(=O)c(C(c3nnnn3Cc3ccco3)N3CCC(C)CC3)cc2c1 (stereo not drawn)	25.5	-14.1	20.3	-0.4	40.7*	31.2	20.4
Cc1ccc(NCc2cccc(B(O)O)c2)cc1	.	-17.5	.	.	.	.	.
COc1ccc(NC(=S)NNC(=O)COc2ccc(Cl)cc2Cl)cc1	41.5	-21.5	20.8	-5.9	46.6*	29.9	-12.7
CC1(C)Oc2ccc3ccc(=O)oc3c2/C(=C/NC2CCCCC2)C1=O	-1.0	-3.2	.	20.5	54.4*	39.8	41.6*
CN(C)S(=O)(=O)Oc1ccc(C(=O)Nc2cccc(Cl)c2)cc1	47.2	-21.7	9.6	3.0	47.1*	25.3	45.2*
COc1ccc(-c2cc(C(=O)N3CCCC3)no2)cc1	14.2	-27.0	0.3	-0.8	-13.0	7.6	.
NC(=S)N/N=C/c1coc2c(ccc3ccccc32)c1=O	.	-41.8	4.3	1.0	.	.	.
Cc1onc(-c2c(Cl)cccc2Cl)c1C(=O)N1CCN(c2ccc(F)cc2)CC1	31.6	0.0	-7.7	11.0	12.1	20.0	.
COc1ccccc1-c1cc(C(F)(F)F)nc(S(=O)(=O)CCCC(=O)NC(C)C)n1	32.1	-17.7	9.5	7.2	42.4*	38.0	-19.8
O=C1c2ccccc2S(=O)(=O)c2cc(N3CCc4ccccc4C3)ccc21	36.6	.	13.5	10.3	44.2*	35.3	28.0
O=C(Nc1ccc(C2CC2(Cl)Cl)cc1)c1ccccc1Br (stereo not drawn)	42.0	9.4	-1.6	-0.8	41.2*	32.3	19.1
CC(C)(C)c1ccc(-n2nc(C#N)c(Cl)cc2=O)cc1	-35.9	100.1*	86.5*	-11.6	47.7*	20.5	47.3*
Cc1cccc(NC(=O)c2ccc3ccccc3n2)c1C	39.3	-6.5	-5.0	3.9	44.9*	38.4	31.9*
Cc1c(NS(=O)(=O)c2cc(C(=O)N(C)Cc3ccccc3)ccc2Cl)c(=O)n(-c2ccccc2)n1C	2.6	-5.9	.	.	1.6	-7.0	.
O=C(N/N=C/c1ccc(Br)o1)c1ccc2c(c1)OCCO2	37.1	21.3	4.8	-1.6	55.5*	4.7	62.8*
O=C1NCCSC1c1ccccc1 (stereo not drawn)	6.5	5.8	-8.7	-2.4	10.9	11.3	.
Cc1ccc(S(=O)(=O)n2nc(OC(=O)c3ccccc3F)cc2N)cc1	42.7	-19.4	9.0	9.7	45.8*	14.4	48.1*
COc1ccccc1OCCCc1c(C)n[nH]c1C	-49.7	35.7	-6.8	-5.6	52.4*	21.0	50.9*
CC1CCN(C(=O)CSc2nc(C3CC3)nc3ccccc23)CC1	34.5	1.3	7.2	-1.3	-15.3	-13.6	.
CCOC(=O)C1=C(C)Nc2nc(SCC)nn2C1c1ccc(OC)cc1 (stereo not drawn)	-9.9	-10.4	-8.8	6.4	12.4	14.6	.
O=C(CCC(=O)c1cccs1)NCc1ccccc1Cl	4.3	.	.	.	-6.8	-3.0	.
O=C(c1cccc(F)c1)N1CCN(c2cccc(C(F)(F)F)c2)CC1	28.8	16.2	-6.9	-7.5	19.9	31.5	.
CCc1cccc(NC(=O)c2cccc3c2C(=O)N(C2CCCCC2)C3)c1	0.2	20.8	-4.3	4.4	-66.3	25.9	.
Cc1c(C(=O)C(=O)NCc2cccs2)c2ccccc2n1C	20.5	2.0	-20.0	-2.7	0.5	30.5	.
